Compound activity as filed in PubChem BioAssay.
697 NFkB inh = inhibitors of the PMA/ionomycin-induced NF-kB reporter in 697 B cells; hit rate 0.33% among 330,000; 697 B-cell NF-kB luciferase reporter, 16 h; inhibition, % at 4 µM; in the data active = inhibition above about 35%
EBV LMP1 NFkB = Epstein-Barr LMP1 NF-kappaB reporter inhibition. AID 504558. inhibition, % at 12.5 µM. hit rate 0.69% among 350,000. LMP1-induced NF-kappaB luciferase reporter cells, luminescence; in the data active = inhibition above about 41%; inconclusive = no clear call, values can overlap the other calls;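 also: 0% = neutral control wells and 100% = reference inhibitor control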
MITF TRPM1 inh = MITF TRPM1 promoter inhibition in SK-MEL-5 cells; SK-MEL-5 TRPM1 promoter luciferase, 24 h; hit rate 0.83% among 330,000; AID 488899; inhibition, % at 12.5 µM;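 active = mean inhibition across replicates of 60% or more, whatever share of single replicates reaches that level; inconclusive = some that reach 60%, reason not given; inactive = mean inhibition across replicates below 60%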
Shn3 inh set2 = inhibitors of Schnurri-3 3'UTR reporter in osteoblasts; inhibition, % at 12.5 µM; hit rate 0.52% among 360,000; Clone20 osteoblast Shn3 3'UTR firefly luciferase, 24 h; AID 588674;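 active = mean inhibition of at least 75% with every replicate also reaching 75%; inconclusive = mean inhibition at least 75% but some replicate below; inactive = mean inhibition below 75%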;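 also: 0% = median of neutral control wells and 100% = pilot-screen positive control compound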
Gli-Sufu antag = Gli-Sufu pathway antagonism; Sufu-KO-LIGHT fibroblasts, Gli luciferase reporter luminescence; inhibition, % at 5 µM; hit rate 0.74% among 340,000;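 active = inhibition above about 55%, limit read from the data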;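 also: 0% = DMSO-treated cells and 100% = wells with medium but no cells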
Jurkat NFkB inh = lowers PMA/ionomycin-induced NF-kB signal in Jurkat cells; hit rate 0.53% among 330,000; AID 435003; inhibition, % at 4 µM; PMA/ionomycin-induced NF-kB luciferase reporter, luminescence; in the data active = inhibition above about 50%
* hit, by the source's call; ? = inconclusive; / = no result given. Sampled rows, rich in hits. Any-hit rate of the full collection: about 2.3%.

SMILES	697 NFkB inh	EBV LMP1 NFkB	MITF TRPM1 inh	Shn3 inh set2	Gli-Sufu antag	Jurkat NFkB inh
O=C(Nc1cnc2ccccn2c1=O)c1ccc(Cl)cc1Cl	-98	44*	33	16	-4	-32
Nc1nc(NCCc2ccccc2)nc(NCc2ccccc2)c1[N+](=O)[O-]	-37	-28	-20	3	-1	18
COc1ccc(/C=C2/Sc3ccc(C(=O)NCCCN4CCOCC4)cc3NC2=O)cc1OC	-1	1	7	6	25	-16
C#CCOCCOCCOCCNc1nc(N2CCOCC2)nc(N2CCN(C(=O)[C@H](C)n3cc(CCC(=O)O)nn3)CC2)n1	/	-13	1	-87	8	/
CCCCCOC(=O)c1c(N)n(CCOC)c2nc3ccccc3nc12	-12	15	61*	-14	-18	-5
OC1CC2CCC(C1)N2CCCN1c2ccccc2Sc2ccc(Cl)cc21 (configuration not stated)	/	-11	91*	64	14	/
COc1ccc(C(=O)Nc2c(C)csc2C(=O)O)cc1	11	-3	-13	6	0	7
CCCN1Cc2cccc(C(=O)N3CCN(c4cc(Cl)ccc4C)CC3)c2C1=O	11	3	/	13	3	2
Cc1cc(C)n(-c2ccc(C(=O)Nc3ccc(C)c(S(=O)(=O)N4CCOCC4)c3)cc2)n1	-38	9	69*	57	5	25
CCOc1cc(NC(=O)CCl)c(OCC)cc1NC(=O)CCl	-26	-17	76*	1	2	3
CCN1CCN(c2ccc(NC(=O)c3ccc([N+](=O)[O-])o3)cc2Cl)CC1	/	-37	71*	68	1	/
CC1CCCCN1C(=O)COC(=O)CSc1ccc(C(N)=O)cc1[N+](=O)[O-] (configuration not stated)	/	-2	-2	4	-13	/
N=c1c2c(ncn1Cc1ccco1)Oc1ccc3ccccc3c1C2c1ccccc1 (configuration not stated)	3	-1	20	31	17	39
O=C1Nc2ccccc2C1=Nc1ccccc1-c1ccccc1	/	78*	-2	13	-4	/
CC(=O)Nc1ccc(OCCCNC(=O)c2c(-c3ccccc3)noc2C)cc1	-31	58*	10	22	-1	-14
Cc1cccc(/C=C2/Sc3ccc(C(=O)NCCN4CCCC4)cc3NC2=O)c1	-5	-6	89*	-3	7	11
CC(=O)NC(CC(=O)Oc1ccc(C)cc1Br)c1ccccc1 (configuration not stated)	-12	15	8	-16	4	10
CC1(C)SC2c3ccccc3C(=O)N2[C@@H]1C(=O)NCCCN1CCOCC1 (some centres not stated)	0	71*	-1	-4	8	-6
Clc1ccc(CN2CCN(c3ncnc4scc(-c5cccs5)c34)CC2)cc1	-28	8	6	77	23	12
CSc1nnnn1-c1ccc(Cl)cc1	15	4	0	0	-1	6
Cc1ccc(C2(C)NC(=O)N(CC(=O)Nc3ccc4[nH]c(=O)[nH]c4c3)C2=O)cc1 (configuration not stated)	13	-2	-2	3	5	0
CCN(Cc1cc(OC)c(OC)c(OC)c1)C(=S)Nc1cccc(SC)c1	-5	4	10	79	9	2
CC(C)N1CCC(N2CCN(Cc3ccc4nsnc4c3)CC2CCO)CC1 (configuration not stated)	2	4	-2	-7	15	16
COc1ccc(-c2csc3ncnc(NCCN4CCOCC4)c23)cc1	-34	46*	1	22	-3	9
Cc1cc(C)c2sc(N(CCCN(C)C)C(=O)c3ccc(S(=O)(=O)N(C)C4CCCCC4)cc3)nc2c1	1	-6	90*	1	28	11
C[C@@H]1NC(=O)N(CCCn2ccnc2)C1=O	17	-3	2	-3	1	9
Cn1ccc(C(=O)N/N=C/c2ccccc2[N+](=O)[O-])n1	-8	-18	-59	-1	-14	-29
COc1ccccc1-n1c(-c2ccccc2)n[nH]c1=S	-10	46*	6	48	2	-11
CCc1ccc(S(=O)(=O)Nc2cc(SCC(=O)O)c(O)c3ccccc23)cc1	-18	3	46	4	0	0
